These results are taken from PMC11006913.

Where a chain is given by its changes, count along the chain named.

Holding throughout (test): PBM; 200 nM protein, PBS
What all share (settings): dsDNA, one strand shown

Assay [1] deals with HOXB4 (Homo sapiens, UniProt P17483 148-234).
Assay [2] concerns the target T1, VENTX (Homo sapiens, UniProt O95231 78-163, R121Q).
T1 sequence: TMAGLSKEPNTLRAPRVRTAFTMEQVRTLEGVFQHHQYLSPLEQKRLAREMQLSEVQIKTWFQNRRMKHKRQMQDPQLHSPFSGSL

The target of the next assay is ALX4 (Homo sapiens, UniProt Q9H161 200-286).
Assay [3] has as its target T2, PAX4 (Homo sapiens, UniProt O43316 9-242, R200K).
T2 sequence: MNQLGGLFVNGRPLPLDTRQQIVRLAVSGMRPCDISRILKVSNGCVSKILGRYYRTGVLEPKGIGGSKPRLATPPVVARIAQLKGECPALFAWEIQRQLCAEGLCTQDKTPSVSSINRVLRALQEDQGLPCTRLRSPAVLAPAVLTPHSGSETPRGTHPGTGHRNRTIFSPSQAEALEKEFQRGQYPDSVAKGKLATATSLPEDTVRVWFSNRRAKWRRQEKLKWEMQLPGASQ

Assay [4] concerns the target PRRX1 (Homo sapiens, UniProt P54821 80-166, F113S).
For assay [5], the target named is T3, VENTX (Homo sapiens, UniProt O95231 78-163, Y115F).
T3 sequence: T1 sequence with Y38F, Q44R

For assay [6], the target named is T4, PAX4 (Homo sapiens, UniProt O43316 9-242).
T4 sequence: T2 sequence with K192R

Assay [7] concerns the target HOXA2 (Homo sapiens, UniProt O43364 129-215, R185T).
Assay [8] concerns the target HOXA4 (Homo sapiens, UniProt Q00056 201-287, R217L).
The target in assay [9] is HOXB4 (Homo sapiens, UniProt P17483 148-234, V174I).
The target in assay [10] is T5, PAX4 (Homo sapiens, UniProt O43316 9-242, R200Q).
T5 sequence: T2 sequence with K192Q

Assay [11] concerns the target HOXA2 (Homo sapiens, UniProt O43364 129-215, R185K).
The target in assay [12] is T6, PAX4 (Homo sapiens, UniProt O43316 9-242, F177V).
T6 sequence: T2 sequence with F169V, K192R

Assay [13] addresses MSX2 (Homo sapiens, UniProt P35548 130-214).
The target in assay [14] is T7, PAX4 (Homo sapiens, UniProt O43316 9-242, F177Y).
T7 sequence: T2 sequence with F169Y, K192R

The target of assay [15] is MSX2 (Homo sapiens, UniProt P35548 130-214, F161Y).
In assay [16] the target is VAX1 (Homo sapiens, UniProt Q5SQQ9 86-172, T142I).
For assay [17], the target named is HOXA4 (Homo sapiens, UniProt Q00056 201-287, W262F).
Assay [18] concerns the target PRRX1 (Homo sapiens, UniProt P54821 80-166).
Assay [19] has as its target VAX1 (Homo sapiens, UniProt Q5SQQ9 86-172, K157R).

VAX1 (Homo sapiens, UniProt Q5SQQ9 86-172, T142I), sequence (Q5SQQ9 86-172 T142I): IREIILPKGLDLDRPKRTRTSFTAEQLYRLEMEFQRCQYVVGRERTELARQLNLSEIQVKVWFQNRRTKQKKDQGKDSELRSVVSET
PRRX1 (Homo sapiens, UniProt P54821 80-166), sequence (P54821 80-166): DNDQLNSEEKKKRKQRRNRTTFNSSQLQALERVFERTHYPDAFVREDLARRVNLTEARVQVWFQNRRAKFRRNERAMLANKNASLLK
VAX1 (Homo sapiens, UniProt Q5SQQ9 86-172, K157R), sequence (Q5SQQ9 86-172 K157R): as the sequence (Q5SQQ9 86-172 T142I) above, with I57T, K72R counted along it
HOXA2 (Homo sapiens, UniProt O43364 129-215, R185T), sequence (O43364 129-215 R185T): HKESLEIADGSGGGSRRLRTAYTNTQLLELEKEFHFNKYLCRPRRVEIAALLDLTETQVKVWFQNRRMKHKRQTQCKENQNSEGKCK
MSX2 (Homo sapiens, UniProt P35548 130-214), sequence (P35548 130-214): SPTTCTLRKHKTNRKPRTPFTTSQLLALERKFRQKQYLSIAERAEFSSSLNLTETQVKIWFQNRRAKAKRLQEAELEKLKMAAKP
HOXB4 (Homo sapiens, UniProt P17483 148-234, V174I), sequence (P17483 148-234 V174I): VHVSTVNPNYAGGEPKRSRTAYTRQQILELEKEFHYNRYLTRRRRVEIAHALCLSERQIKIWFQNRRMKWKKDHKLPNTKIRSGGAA
HOXA4 (Homo sapiens, UniProt Q00056 201-287, R217L), sequence (Q00056 201-287 R217L): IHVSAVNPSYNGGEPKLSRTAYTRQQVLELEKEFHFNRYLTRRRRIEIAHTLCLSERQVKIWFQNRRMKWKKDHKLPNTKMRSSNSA
HOXA4 (Homo sapiens, UniProt Q00056 201-287, W262F), sequence (Q00056 201-287 W262F): as the sequence (Q00056 201-287 R217L) above, with L17R, W62F counted along it
PRRX1 (Homo sapiens, UniProt P54821 80-166, F113S), sequence (P54821 80-166 F113S): as the sequence (P54821 80-166) above, with F34S counted along it
MSX2 (Homo sapiens, UniProt P35548 130-214, F161Y), sequence (P35548 130-214 F161Y): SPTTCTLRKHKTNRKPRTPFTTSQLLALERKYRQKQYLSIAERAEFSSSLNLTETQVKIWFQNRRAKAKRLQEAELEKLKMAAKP
HOXB4 (Homo sapiens, UniProt P17483 148-234), sequence (P17483 148-234): as the sequence (P17483 148-234 V174I) above, with I27V counted along it
HOXA2 (Homo sapiens, UniProt O43364 129-215, R185K), sequence (O43364 129-215 R185K): as the sequence (O43364 129-215 R185T) above, with T57K counted along it
ALX4, sequence (Q9H161 200-286): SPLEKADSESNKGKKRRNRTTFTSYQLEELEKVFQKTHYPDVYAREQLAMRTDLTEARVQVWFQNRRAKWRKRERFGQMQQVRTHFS

Regarding ATAATTAT, the binding signal was 13.7 upbm affinity estimate (log intensity, higher = more binding, comparable within an allelic series) in the assay with HOXB4 [1]; 11.9 upbm affinity estimate (log intensity, higher = more binding, comparable within an allelic series) in the assay with VENTX [2]; 14.2 upbm affinity estimate (log intensity, higher = more binding, comparable within an allelic series) in the assay with ALX4; 11.9 upbm affinity estimate (log intensity, higher = more binding, comparable within an allelic series) in the assay with PAX4 [3]; 11.7 upbm affinity estimate (log intensity, higher = more binding, comparable within an allelic series) with PRRX1 [4]; 11.8 upbm affinity estimate (log intensity, higher = more binding, comparable within an allelic series) with VENTX [5]. Moreover, the binding signal in the assay with PAX4 [6] was 12.4 upbm affinity estimate (log intensity, higher = more binding, comparable within an allelic series); in the assay with HOXA2 [7], 13.6 upbm affinity estimate (log intensity, higher = more binding, comparable within an allelic series); with HOXA4 [8], 12.7 upbm affinity estimate (log intensity, higher = more binding, comparable within an allelic series); in the assay with HOXB4 [9], 14.5 upbm affinity estimate (log intensity, higher = more binding, comparable within an allelic series); with PAX4 [10], 12.3 upbm affinity estimate (log intensity, higher = more binding, comparable within an allelic series); with HOXA2 [11] it was 13.8 upbm affinity estimate (log intensity, higher = more binding, comparable within an allelic series). Besides, the binding signal was 10.9 upbm affinity estimate (log intensity, higher = more binding, comparable within an allelic series) with PAX4 [12]; 14 upbm affinity estimate (log intensity, higher = more binding, comparable within an allelic series) with MSX2 [13]; 11.3 upbm affinity estimate (log intensity, higher = more binding, comparable within an allelic series) in the assay with PAX4 [14]; 13.6 upbm affinity estimate (log intensity, higher = more binding, comparable within an allelic series) with MSX2 [15]; 13.3 upbm affinity estimate (log intensity, higher = more binding, comparable within an allelic series) with VAX1 [16]; 12.1 upbm affinity estimate (log intensity, higher = more binding, comparable within an allelic series) with HOXA4 [17]. The binding signal is 13.6 upbm affinity estimate (log intensity, higher = more binding, comparable within an allelic series) with PRRX1 [18] and 13.3 upbm affinity estimate (log intensity, higher = more binding, comparable within an allelic series) with VAX1 [19].
Take ATTAATTG: the binding signal with HOXB4 [1] is 13.4 upbm affinity estimate (log intensity, higher = more binding, comparable within an allelic series); with VENTX [2], 12.2 upbm affinity estimate (log intensity, higher = more binding, comparable within an allelic series); in the assay with ALX4 it was 14.2 upbm affinity estimate (log intensity, higher = more binding, comparable within an allelic series); in the assay with PAX4 [3] it was 11.8 upbm affinity estimate (log intensity, higher = more binding, comparable within an allelic series); in the assay with PRRX1 [4], 11.4 upbm affinity estimate (log intensity, higher = more binding, comparable within an allelic series); in the assay with VENTX [5], 11.9 upbm affinity estimate (log intensity, higher = more binding, comparable within an allelic series). Moreover, the binding signal with PAX4 [6] was 12.4 upbm affinity estimate (log intensity, higher = more binding, comparable within an allelic series); in the assay with HOXA2 [7], 13.3 upbm affinity estimate (log intensity, higher = more binding, comparable within an allelic series); with HOXA4 [8], 12.5 upbm affinity estimate (log intensity, higher = more binding, comparable within an allelic series); with HOXB4 [9], 14.2 upbm affinity estimate (log intensity, higher = more binding, comparable within an allelic series); with PAX4 [10] it was 12.2 upbm affinity estimate (log intensity, higher = more binding, comparable within an allelic series); in the assay with HOXA2 [11], 13.5 upbm affinity estimate (log intensity, higher = more binding, comparable within an allelic series). In addition, the binding signal with PAX4 [12] is 10.7 upbm affinity estimate (log intensity, higher = more binding, comparable within an allelic series); in the assay with MSX2 [13] it was 14 upbm affinity estimate (log intensity, higher = more binding, comparable within an allelic series); with PAX4 [14], 11.2 upbm affinity estimate (log intensity, higher = more binding, comparable within an allelic series); with MSX2 [15], 13.7 upbm affinity estimate (log intensity, higher = more binding, comparable within an allelic series); with VAX1 [16] it was 12.9 upbm affinity estimate (log intensity, higher = more binding, comparable within an allelic series); in the assay with HOXA4 [17], 11.8 upbm affinity estimate (log intensity, higher = more binding, comparable within an allelic series). For the same sequence, the binding signal with PRRX1 [18] is 13.4 upbm affinity estimate (log intensity, higher = more binding, comparable within an allelic series); with VAX1 [19] it was 12.9 upbm affinity estimate (log intensity, higher = more binding, comparable within an allelic series).
CTTAATTA: the binding signal is 13.5 upbm affinity estimate (log intensity, higher = more binding, comparable within an allelic series) with HOXB4 [1]; 12.5 upbm affinity estimate (log intensity, higher = more binding, comparable within an allelic series) with VENTX [2]; 14.5 upbm affinity estimate (log intensity, higher = more binding, comparable within an allelic series) with ALX4; 12.1 upbm affinity estimate (log intensity, higher = more binding, comparable within an allelic series) with PAX4 [3]; 12 upbm affinity estimate (log intensity, higher = more binding, comparable within an allelic series) with PRRX1 [4]; 12.3 upbm affinity estimate (log intensity, higher = more binding, comparable within an allelic series) with VENTX [5]. The binding signal in the assay with PAX4 [6] was 12.7 upbm affinity estimate (log intensity, higher = more binding, comparable within an allelic series); with HOXA2 [7] it was 13.8 upbm affinity estimate (log intensity, higher = more binding, comparable within an allelic series); with HOXA4 [8], 13.1 upbm affinity estimate (log intensity, higher = more binding, comparable within an allelic series); in the assay with HOXB4 [9], 14.2 upbm affinity estimate (log intensity, higher = more binding, comparable within an allelic series); with PAX4 [10] it was 12.6 upbm affinity estimate (log intensity, higher = more binding, comparable within an allelic series); in the assay with HOXA2 [11], 13.8 upbm affinity estimate (log intensity, higher = more binding, comparable within an allelic series). Moreover, the binding signal was 11 upbm affinity estimate (log intensity, higher = more binding, comparable within an allelic series) with PAX4 [12]; 14 upbm affinity estimate (log intensity, higher = more binding, comparable within an allelic series) with MSX2 [13]; 11.5 upbm affinity estimate (log intensity, higher = more binding, comparable within an allelic series) in the assay with PAX4 [14]; 13.6 upbm affinity estimate (log intensity, higher = more binding, comparable within an allelic series) with MSX2 [15]; 13.9 upbm affinity estimate (log intensity, higher = more binding, comparable within an allelic series) with VAX1 [16]; 13 upbm affinity estimate (log intensity, higher = more binding, comparable within an allelic series) with HOXA4 [17]. Besides, the binding signal is 13.6 upbm affinity estimate (log intensity, higher = more binding, comparable within an allelic series) with PRRX1 [18] and 13.8 upbm affinity estimate (log intensity, higher = more binding, comparable within an allelic series) with VAX1 [19].
With AATTAATT, the binding signal is 13.4 upbm affinity estimate (log intensity, higher = more binding, comparable within an allelic series) in the assay with HOXB4 [1]; 12.1 upbm affinity estimate (log intensity, higher = more binding, comparable within an allelic series) with VENTX [2]; 14.7 upbm affinity estimate (log intensity, higher = more binding, comparable within an allelic series) with ALX4; 12.1 upbm affinity estimate (log intensity, higher = more binding, comparable within an allelic series) in the assay with PAX4 [3]; 11.8 upbm affinity estimate (log intensity, higher = more binding, comparable within an allelic series) in the assay with PRRX1 [4]; 11.8 upbm affinity estimate (log intensity, higher = more binding, comparable within an allelic series) with VENTX [5]. Besides, the binding signal with PAX4 [6] is 12.7 upbm affinity estimate (log intensity, higher = more binding, comparable within an allelic series); with HOXA2 [7], 13.4 upbm affinity estimate (log intensity, higher = more binding, comparable within an allelic series); with HOXA4 [8], 12.8 upbm affinity estimate (log intensity, higher = more binding, comparable within an allelic series); in the assay with HOXB4 [9], 14.1 upbm affinity estimate (log intensity, higher = more binding, comparable within an allelic series); with PAX4 [10], 12.8 upbm affinity estimate (log intensity, higher = more binding, comparable within an allelic series); in the assay with HOXA2 [11] it was 13.5 upbm affinity estimate (log intensity, higher = more binding, comparable within an allelic series). Also, the binding signal with PAX4 [12] is 10.9 upbm affinity estimate (log intensity, higher = more binding, comparable within an allelic series); with MSX2 [13], 14.1 upbm affinity estimate (log intensity, higher = more binding, comparable within an allelic series); in the assay with PAX4 [14] it was 11.6 upbm affinity estimate (log intensity, higher = more binding, comparable within an allelic series); with MSX2 [15], 13.8 upbm affinity estimate (log intensity, higher = more binding, comparable within an allelic series); with VAX1 [16], 13.2 upbm affinity estimate (log intensity, higher = more binding, comparable within an allelic series); with HOXA4 [17] it was 12.2 upbm affinity estimate (log intensity, higher = more binding, comparable within an allelic series). For the same sequence, the binding signal was 13.6 upbm affinity estimate (log intensity, higher = more binding, comparable within an allelic series) with PRRX1 [18] and 13.1 upbm affinity estimate (log intensity, higher = more binding, comparable within an allelic series) with VAX1 [19].
